Source: PubChem BioAssay (Tox21)
A number with no mark means an inactive call. Results filed as inconclusive are left out. A call without a number means that no potency is given here. Calls of active or inactive are those of the source. Calls follow the shape of the dose curve; as a rule, active = well fitted curve in the direction sought with a large enough effect in the repeat runs; inconclusive = weak or mixed curves; inactive = no such curve, though single readings can be large; an effect the other way counts as inactive or inconclusive.

Assays:
[1] = A CellTox Green Cytotoxicity Assay to monitor cytotoxicity in HEK293 cells - 24 hour (AID 1224875); also: nearly all actives have a fitted effect of over 45% in size; also: potency is read from the fitted curve at half-maximal effect
Outline: (§1)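 Nonlytic real-time cytotoxicity: HEK293 + CellTox Green reagent plated, 5 h preincubation, pintool compound addition (23 nL in DMSO), 37 C for 40 h, fluorescence measured at successive time points.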

[2] = A CellTox Green Cytotoxicity Assay to monitor cytotoxicity in HepG2 cells - 16 hour (AID 1224876); also: nearly all actives have a fitted effect of over 45% in size; also: potency is read from the fitted curve at half-maximal effect
Outline: (§2)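 Read-out is fluorescence of a cyanine dye excluded from live cells that stains DNA of dead HepG2 cells, with signal proportional to cytotoxicity. Plates were read at 0, 8, 16, 24, 32 and 40 h after compound addition.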

[3] = qHTS RealTime-Glo MT Cell Viability Assay in HepG2 cells - 32 hour (AID 1224877); also: nearly all actives have a fitted effect of over 55% in size; also: potency is read from the fitted curve at half-maximal effect
Outline: (§3)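 Cell number in HepG2 cultures estimated from NanoLuc luminescence generated by metabolic reduction of a prosubstrate by living cells. The homogeneous, nonlytic format allowed repeated reads at 0, 8, 16, 24, 32 and 40 h of compound exposure.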

[4] = A CellTox Green Cytotoxicity Assay to monitor cytotoxicity in HepG2 cells - 24 hour (AID 1224878); also: nearly all actives have a fitted effect of over 45% in size; also: potency is read from the fitted curve at half-maximal effect
Outline: as §2

[5] = qHTS RealTime-Glo MT Cell Viability Assay in HEK293 cells - 0 hour (AID 1224880); also: top concentration of the series differs between compounds; nearly all actives have a fitted effect of over 45% in size
Outline: (§4)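 Cells were seeded together with NanoLuc luciferase and a prosubstrate that viable cells reduce to a luciferase substrate. After a 5 h incubation at 37 C/5% CO2, compounds were added and luminescence was measured repeatedly during 40 h of treatment.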

[6] = A CellTox Green Cytotoxicity Assay to monitor cytotoxicity in HEK293 cells - 32 hour (AID 1224881); also: nearly all actives have a fitted effect of over 40% in size; also: potency is read from the fitted curve at half-maximal effect
Outline: as §1

[7] = A CellTox Green Cytotoxicity Assay to monitor cytotoxicity in HepG2 cells - 0 hour (AID 1224882); also: nearly all actives have a fitted effect of over 35% in size; also: potency is read from the fitted curve at half-maximal effect
Outline: as §2

[8] = A CellTox Green Cytotoxicity Assay to monitor cytotoxicity in HepG2 cells - 32 hour (AID 1224883); also: nearly all actives have a fitted effect of over 50% in size; also: potency is read from the fitted curve at half-maximal effect
Outline: as §2

[9] = A CellTox Green Cytotoxicity Assay to monitor cytotoxicity in HEK293 cells - 8 hour (AID 1224884); also: nearly all actives have a fitted effect of over 35% in size; also: potency is read from the fitted curve at half-maximal effect
Outline: as §1

[10] = qHTS RealTime-Glo MT Cell Viability Assay in HepG2 cells - 16 hour (AID 1224885); also: nearly all actives have a fitted effect of over 50% in size; also: potency is read from the fitted curve at half-maximal effect
Outline: as §3

[11] = qHTS RealTime-Glo MT Cell Viability Assay in HEK293 cells - 24 hour (AID 1224886); also: nearly all actives have a fitted effect of over 50% in size; also: potency is read from the fitted curve at half-maximal effect
Outline: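 Homogeneous bioluminescent viability format in HEK293 cells (600 cells/well). Following 5 h at 37 C/5% CO2, 23 nL compound was pintooled; the signal was measured repeatedly during 40 h incubation.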

[12] = qHTS RealTime-Glo MT Cell Viability Assay in HEK293 cells - 8 hour (AID 1224887); also: nearly all actives have a fitted effect of over 50% in size; also: potency is read from the fitted curve at half-maximal effect
Outline: as §4

[13] = qHTS RealTime-Glo MT Cell Viability Assay in HepG2 cells - 0 hour (AID 1224889); also: nearly all actives have a fitted effect of over 50% in size
Outline: as §3

[14] = A CellTox Green Cytotoxicity Assay to monitor cytotoxicity in HepG2 cells - 8 hour (AID 1224890); also: nearly all actives have a fitted effect of over 45% in size; also: potency is read from the fitted curve at half-maximal effect
Outline: as §2

[15] = qHTS assay to identify small molecule antagonists of the estrogen receptor alpha (ER-alpha) signaling pathway using the BG1 cell line in the presence of 0.1 nM 17-beta-estradiol - cell viability counter screen (AID 1259241); also: nearly all actives have a fitted effect of over 40% in size; also: potency is read from the fitted curve at half-maximal effect
Outline: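 The cell line endogenously expresses full-length ER-alpha and carries four EREs driving luciferase. Cells are cultured 5 days hormone-free, treated 22 hr with compounds and 0.1 nM estradiol, then viability is read by fluorescence.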

[16] = biological target: Androgen receptor (Homo sapiens) (UniProt P10275); assay: qHTS assay to identify small molecule antagonists of the androgen receptor (AR) signaling pathway using the MDA cell line in the presence of 0.5 nM R1881 (AID 1259243); also: nearly all actives have a fitted effect of over 50% in size; also: potency is read from the fitted curve at half-maximal effect
Androgen receptor (Homo sapiens), sequence (P10275 whole entry, looked up): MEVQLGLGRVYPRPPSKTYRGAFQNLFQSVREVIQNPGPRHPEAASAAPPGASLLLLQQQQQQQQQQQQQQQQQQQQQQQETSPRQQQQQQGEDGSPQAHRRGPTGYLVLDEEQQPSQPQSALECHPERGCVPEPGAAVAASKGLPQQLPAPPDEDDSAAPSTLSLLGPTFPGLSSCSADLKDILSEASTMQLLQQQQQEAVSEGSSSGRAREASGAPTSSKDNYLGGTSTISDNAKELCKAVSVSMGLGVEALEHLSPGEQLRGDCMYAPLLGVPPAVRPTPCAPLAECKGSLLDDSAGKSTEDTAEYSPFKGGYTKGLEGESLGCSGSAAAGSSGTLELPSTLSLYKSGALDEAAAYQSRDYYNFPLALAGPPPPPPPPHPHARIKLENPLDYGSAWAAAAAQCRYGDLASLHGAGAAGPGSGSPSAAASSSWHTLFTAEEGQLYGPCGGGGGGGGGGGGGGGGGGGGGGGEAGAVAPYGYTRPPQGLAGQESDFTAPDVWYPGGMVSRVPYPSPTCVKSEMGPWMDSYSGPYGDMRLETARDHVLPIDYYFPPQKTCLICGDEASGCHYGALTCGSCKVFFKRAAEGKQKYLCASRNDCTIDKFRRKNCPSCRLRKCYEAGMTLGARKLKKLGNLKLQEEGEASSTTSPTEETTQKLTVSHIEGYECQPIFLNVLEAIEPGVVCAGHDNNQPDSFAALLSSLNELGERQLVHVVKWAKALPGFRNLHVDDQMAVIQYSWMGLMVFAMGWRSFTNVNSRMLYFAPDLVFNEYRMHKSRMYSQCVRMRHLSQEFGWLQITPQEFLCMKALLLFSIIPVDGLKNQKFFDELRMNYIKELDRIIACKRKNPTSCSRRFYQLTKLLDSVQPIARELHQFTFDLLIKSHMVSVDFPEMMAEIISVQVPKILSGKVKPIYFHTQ
Outline: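 Luciferase luminescence is the read-out: compounds are tested for suppressing 0.5 nM R1881-driven MMTV reporter activity in MDA-kb2 cells after 16 hr at 37C.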

[17] = biological target: Estrogen receptor (Homo sapiens) (UniProt P03372); assay: qHTS assay to identify small molecule antagonists of the estrogen receptor alpha (ER-alpha) signaling pathway using the BG1 cell line in the presence of 0.1 nM 17-beta-estradiol (AID 1259244); also: nearly all actives have a fitted effect of over 50% in size; also: potency is read from the fitted curve at half-maximal effect
Estrogen receptor (Homo sapiens), sequence (P03372 whole entry, looked up): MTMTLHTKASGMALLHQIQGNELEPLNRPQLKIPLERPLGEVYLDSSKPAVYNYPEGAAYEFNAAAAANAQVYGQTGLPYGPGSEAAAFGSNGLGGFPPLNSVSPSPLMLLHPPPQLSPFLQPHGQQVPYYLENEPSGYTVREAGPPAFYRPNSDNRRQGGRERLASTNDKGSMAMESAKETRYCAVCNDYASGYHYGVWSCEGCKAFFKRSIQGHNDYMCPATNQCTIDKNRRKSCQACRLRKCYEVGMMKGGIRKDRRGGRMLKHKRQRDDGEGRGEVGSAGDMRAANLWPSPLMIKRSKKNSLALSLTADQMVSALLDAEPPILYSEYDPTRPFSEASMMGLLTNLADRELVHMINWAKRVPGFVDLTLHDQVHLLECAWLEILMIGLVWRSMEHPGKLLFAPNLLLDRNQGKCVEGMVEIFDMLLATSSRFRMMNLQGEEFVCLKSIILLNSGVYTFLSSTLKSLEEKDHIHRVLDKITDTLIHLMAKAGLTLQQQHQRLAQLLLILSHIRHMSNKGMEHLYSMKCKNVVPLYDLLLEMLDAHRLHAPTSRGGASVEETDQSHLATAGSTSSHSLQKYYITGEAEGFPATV
Outline: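 Cells: VM7Luc4E2, endogenous ER-alpha, 4x ERE-luc stable. Pre-culture 5 d, phenol red-free, charcoal-stripped FBS. Plated 24 h, compound + E2 0.1 nM final, 22 h 37C/5% CO2. Readout ONE-Glo luminescence.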

[18] = A CellTox Green Cytotoxicity Assay to monitor cytotoxicity in HEK293 cells - 16 hour (AID 1224888); also: nearly all actives have a fitted effect of over 35% in size; also: potency is read from the fitted curve at half-maximal effect
Outline: as §1

[19] = qHTS assay to identify small molecule antagonists of the androgen receptor (AR) signaling pathway using the MDA cell line in the presence of 0.5 nM R1881 - cell viability counter screen (AID 1259242); also: nearly all actives have a fitted effect of over 45% in size; also: potency is read from the fitted curve at half-maximal effect
Outline: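 Counter screen for cytotoxicity run in the same wells as the AR antagonist reporter screen: MDA-kb2 cells were treated 16 hr with test compounds and 0.5 nM R1881, then live-cell protease activity was measured by fluorescence.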

[20] = A CellTox Green Cytotoxicity Assay to monitor cytotoxicity in HepG2 cells - 40 hour (AID 1224879); also: nearly all actives have a fitted effect of over 40% in size; also: potency is read from the fitted curve at half-maximal effect
Outline: as §2

Row | Structure (SMILES) | Potency [1] | Potency [2] | Potency [3] | Potency [4] | Potency [5] | Potency [6] | Potency [7] | Potency [8] | Potency [9] | Potency [10] | Potency [11] | Potency [12] | Potency [13] | Potency [14] | Potency [15] | Potency [16] | Potency [17] | Potency [18] | Potency [19] | Potency [20]
1 | NC(=O)C1CO1 (configuration not stated) | inactive | inactive | inactive | inactive | inactive | inactive | inactive | inactive | inactive | inactive | inactive | inactive | inactive | inactive | inactive | inactive | inactive |  |  | 
2 | COc1ccc(OC)c(N=Nc2c(O)ccc3ccccc23)c1 | inactive | inactive | inactive | inactive | inactive | inactive | inactive |  | inactive |  |  |  | inactive | inactive | 9.69 µM (active) |  |  | inactive | 24.3 µM (active) | 
3 | N#Cc1ccc(C/C(=N/NC(=O)Nc2ccc(OC(F)(F)F)cc2)c2cccc(C(F)(F)F)c2)cc1 | inactive | inactive |  | inactive | inactive | inactive | inactive | inactive | inactive |  | inactive | inactive | inactive | inactive | inactive | inactive | inactive |  | inactive | inactive
4 | CCn1c2ccccc2c2ccccc21 | inactive | inactive | inactive | inactive |  | inactive | inactive | inactive | inactive | inactive | inactive |  |  | inactive | inactive |  | inactive | inactive | inactive | 
5 | O=C(N[C@H](CO)[C@H](O)c1ccc([N+](=O)[O-])cc1)C(Cl)Cl | inactive | inactive | inactive | inactive |  | inactive | inactive | inactive | inactive | inactive |  |  | inactive | inactive | inactive |  | inactive |  |  | 
6 | CN[C@H]1CC[C@@H](c2ccc(Cl)c(Cl)c2)c2ccc(S(N)(=O)=O)cc21 | 21.9 µM (active) | 43.6 µM (active) | 19.5 µM (active) | 13.8 µM (active) |  | 24.5 µM (active) | inactive | 13.8 µM (active) | 54.9 µM (active) | 43.6 µM (active) | 21.9 µM (active) |  |  |  | inactive | 30.6 µM (active) | 61.1 µM (active) |  |  | 
7 | CC1=CC[C@@H](C(C)(C)O)CC1 | inactive | inactive |  | inactive | inactive | inactive | inactive | inactive | inactive | inactive | inactive |  |  | inactive | inactive | inactive | inactive | inactive |  | inactive
8 | [Cl][Eu]([Cl])[Cl] | inactive | inactive |  | inactive | inactive | inactive | inactive | inactive | inactive | inactive | inactive | inactive |  | inactive |  |  | inactive |  | inactive | inactive
9 | COCCC(=O)OC | inactive | inactive |  | inactive |  | inactive | inactive | inactive | inactive | inactive | inactive | inactive | inactive | inactive | inactive | inactive |  | inactive | inactive | inactive
10 | CCc1cccc(C)c1N(C(=O)C(=O)O)C(C)COC (configuration not stated) | inactive |  | inactive | inactive |  | inactive | inactive | inactive | inactive | inactive | inactive | inactive | inactive | inactive |  | inactive | inactive | inactive | inactive | inactive
11 | Cc1cc(Br)ccc1NC(=O)CCl | inactive | inactive |  |  | inactive |  | inactive |  | inactive |  | 30.9 µM (active) | 24.5 µM (active) |  | inactive | 61.1 µM (active) |  | inactive | inactive | 48.6 µM (active) | 
12 | CCOc1nc(F)cc2nc(S(=O)(=O)Nc3c(Cl)cccc3C(=O)OC)nn12 | inactive |  | inactive | inactive | inactive | inactive | inactive | inactive | inactive | inactive | inactive |  | inactive | inactive |  | inactive | inactive | inactive | inactive | inactive
13 | COc1cc(/C=C/C(=O)CC(=O)/C=C/c2ccc(O)c(OC)c2)ccc1O | 43.9 µM (active) | 49.3 µM (active) |  | 49.3 µM (active) |  | 39.2 µM (active) | 43.9 µM (active) | 49.3 µM (active) | 49.3 µM (active) |  | 31.1 µM (active) | 6.96 µM (active) |  | 49.3 µM (active) | inactive | 15.4 µM (active) |  | 49.3 µM (active) |  | 19.6 µM (active)
14 | CC(Cc1ccc(O)c(O)c1)C(C)Cc1ccc(O)c(O)c1 (configuration not stated) | inactive | 49 µM (active) |  | 49 µM (active) |  | inactive | inactive | 43.6 µM (active) | inactive | 43.6 µM (active) | 34.7 µM (active) | 43.6 µM (active) | inactive |  | inactive |  | inactive |  | inactive | 43.6 µM (active)
15 | CCc1cccc(C)c1N(C(=O)CS(=O)(=O)O)C(C)COC (configuration not stated) | inactive |  | inactive | inactive | inactive | inactive | inactive | inactive | inactive | inactive | inactive | inactive | inactive | inactive | inactive | inactive | inactive | inactive | inactive | inactive
16 | CC1(C)[C@H]2CC[C@]1(C)C(=O)C2 | inactive |  | inactive | inactive | inactive | inactive | inactive | inactive | inactive | inactive | inactive | inactive | inactive | inactive | inactive |  | inactive | inactive | inactive | 
